The text below walks through data of PubChem BioAssay (NCATS).

Inconclusive results are not listed. Unmarked numbers belong to inactive results. Calls of active or inactive are those of the source. Calls follow the shape of the dose curve; as a rule, active = well fitted inhibition curve with a large enough effect; inconclusive = small, poorly fitted or top-dose-only effect; inactive = flat fitted curve, though single readings scatter.

Experiment in all cases: Cytotoxic Profiling of Annotated Libraries Using Quantitative High-Throughput Screening (AID 1296008); also: nearly all actives have a fitted effect of over 60% in size
What all share (details): Five cell lines viability, CellTiter-Glo ATP luminescence, 48-72 h; max response: stronger effect = lower value
On the technique in general: Cellular ATP, detected with luciferase, serves as a proxy for viable cell number.

The test system of one test is CRL-7250. A digest of the protocol:
(§1)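 Compounds were pin-transferred onto cells and incubated 48 or 72 hr at 37 degree Celsius, 95% humidity. CellTiter-Glo was added, plates sat 10 min at room temperature, then ATP-coupled luminescence was imaged as the viability read-out.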

A further test relates to HEK293. A digest of the protocol:
as §1

In a further test the test system is HaCat. An outline of the steps: as §1
A further test has as its system KB-3-1. A digest of the protocol: as §1
Another test concerns NIH3T3. An outline of the steps: as §1
% is scaled to controls: 0 for no effect and ±100 for the full control effect; potency is read from the fitted curve at half-maximal effect.

As for `CN[C@@H]1[C@H](O[C@H]2[C@H](O[C@@H]3[C@@H](O)[C@H](O)[C@@H](N=C(N)N)[C@H](O)[C@H]3N=C(N)N)O[C@@H](C)[C@]2(O)C=O)O[C@@H](CO)[C@H](O)[C@H]1O`, the max response with CRL-7250 is 2.94%; with HEK293 it was 4.73%; in the test with HaCat it was -17.2%; in the test with NIH3T3 it was -1.39%. The molecule was called inactive in the test on KB-3-1.

For `C[C@H]1CC[C@@H]2N(C1)C[C@@H]1[C@H]([C@@H](O)[C@H](O)[C@]3(O)[C@H]1C[C@@]14OC5(O)[C@@H](C[C@@H](O)[C@@H]31)[C@]4(C)CC[C@@H]5O)[C@]2(C)O`, the molecule was called inactive with CRL-7250 and in the test with KB-3-1. The max response is -8.96% in the test with HEK293, -17.6% in the test with HaCat and 0.156% in the test on NIH3T3.

With `CC(=O)OC1CC2(C)C3=CCC4(C)C5C(O)C(O)C(C(C)C)C5(C)CCC4(C)C3CCC2C(C)(C)C1OC1OC(CO)C(O)C(O)C1O` (stereo not given), the max response was -9.78% with CRL-7250; -1.39% with HEK293; -3% with HaCat; 2.57% in the test with KB-3-1; 4.87% with NIH3T3.

With `CC(C)CCC1(O)C(=O)C(C)(C)C(O[C@@H]2O[C@H](CO)[C@@H](O)[C@H](O)[C@H]2O)C(C)(C)C1O` (stereo not given in full), the max response is 0.265% with CRL-7250; -13.9% in the test on HEK293; -4.8% with HaCat; 0.0434% with KB-3-1; -0.747% in the test on NIH3T3.

On to `C[C@@H]1C(=O)O[C@H]2[C@H](O)C34[C@H]5C[C@@H](C(C)(C)C)C36[C@@H](OC(=O)[C@@H]6O)O[C@@]4(C(=O)O5)[C@@]12O` (stereo not given in full), for which the max response is 3.72% in the test on CRL-7250; -1.33% in the test on HEK293; -29.1% in the test with HaCat; -3.61% in the test with KB-3-1; -2.5% in the test on NIH3T3.

Turning to `CC(=O)O[C@@H]1[C@@H](O)[C@H](C)O[C@@H](O[C@H]2[C@@H]3C=CO[C@@H](O[C@@H]4O[C@H](CO)[C@@H](O)[C@H](O)[C@H]4O)[C@@H]3[C@@]3(CO)O[C@@H]23)[C@@H]1OC(=O)/C=C/c1ccccc1`, the max response with CRL-7250 is -1.26%; with HEK293, 2%; in the test with HaCat, -6.78%; in the test with KB-3-1, -1.35%; in the test on NIH3T3 it was -1.99%.

Regarding `COC(=O)C1=CO[C@@H](O[C@@H]2O[C@H](CO)[C@@H](O)[C@H](O)[C@H]2O)[C@H]2[C@@H]1CC(OC)O[C@@H]2C` (stereo not given in full), in the test with CRL-7250, the call was inactive. Further, the max response in the test on HEK293 was 4.51%; in the test with HaCat, -16.4%; in the test with KB-3-1, 3.52%; in the test on NIH3T3 it was -1.67%.

With `CC1=C(/C=C/C(C)=C\C=C\C(C)=C/C(=O)O)C(C)(C)CCC1`, the max response in the test on CRL-7250 was -50.6%; in the test on HEK293, 0.159%; with HaCat, -22.2%; in the test with NIH3T3, 0.69%. In addition, in the test with KB-3-1, the call was inactive.

With `CC1CC[C@]2(C(=O)O)CC[C@]3(C(=O)O)C(=CCC4[C@@]5(C)CC[C@H](O[C@@H]6O[C@H](CO)[C@@H](O)[C@H](O)[C@H]6O)C(C)(C)C5CC[C@]43C)C2C1C` (stereo not given in full), the max response is -9.19% in the test with CRL-7250; -4.94% in the test with HEK293; 4.65% with HaCat; 6.73% with KB-3-1; 2.56% in the test on NIH3T3.

For `Nc1ccc(-c2cccc3c(=O)cc(N4CCOCC4)oc23)cc1`, the Potency was 5.8 µM (active) in the test with CRL-7250; 7.31 µM (active) in the test on HEK293; 6.51 µM (active) in the test with HaCat; 20.6 µM (active) in the test with KB-3-1; 8.2 µM (active) in the test on NIH3T3.

Turning to `CC1C(OC(=O)c2ccccc2)C(O)C2C(C(=O)O)=COC(OC3OC(CO)C(O)C(O)C3O)C12` (stereo not given), the max response in the test on CRL-7250 is 3.33%; in the test with HEK293 it was -0.0764%; in the test with HaCat it was -2.92%; in the test with NIH3T3 it was 4.34%. The call in the test with KB-3-1 was inactive.

Regarding `CC(/C=C/C1=CC2=CC(=O)C(C)(O)C(O)C2=CO1)=C\C(C)CCO` (stereo not given), the max response with CRL-7250 was -1.14%; in the test on HEK293 it was -3.02%; in the test with HaCat, -24.3%; in the test on KB-3-1, 4.06%; with NIH3T3 it was 0.418%.

For the molecule `CC(C)(C)C(=O)CN1C(=O)[C@H](NC(=O)Nc2cccc(C(=O)O)c2)CN(C2CCCCC2)c2ccccc21`, the max response with CRL-7250 was 1.1%; in the test with HEK293, 1.37%; in the test with HaCat, -3.07%; in the test on NIH3T3 it was 1.3%. Moreover, in the test on KB-3-1, the molecule was called inactive.

For the molecule `CC(C)=CCC[C@](C)(O[C@@H]1O[C@H](CO)[C@@H](O)[C@H](O)[C@H]1O)[C@H]1CC[C@]2(C)[C@@H]1[C@H](O)CC1[C@@]3(C)CC[C@H](O)C(C)(C)C3[C@@H](O[C@@H]3O[C@H](CO)[C@@H](O)[C@H](O)[C@H]3O)C[C@]12C` (stereo not given in full), the max response in the test with CRL-7250 is -0.753%; in the test on HEK293, -3.92%; in the test on HaCat it was 4.06%; in the test on KB-3-1, 9.79%; in the test with NIH3T3 it was -17.5%.

For `N#Cc1cc(F)cc(-c2nc(-c3ccccn3)no2)c1`, the max response in the test on CRL-7250 was 1.54%; with HEK293, -8.23%; with KB-3-1 it was -6.38%; in the test with NIH3T3 it was -10.9%. The result in the test on HaCat was inactive.

As to `CCCOC(c1cc2nccc(C(=O)O)c2[nH]1)c1ccccc1Cl` (stereo not given), the max response with CRL-7250 was -10.8%; with HEK293 it was -12.6%; with HaCat it was -2.87%; in the test on NIH3T3, 4.32%. In addition, the molecule was classed as inactive in the test on KB-3-1.

For `CC1CCC23COC(=O)C2=CC(O)CC3C1(C)CCC1=CC(O)OC1=O` (stereo not given), the max response was -0.17% with CRL-7250, 1.91% in the test with HEK293, -7.3% in the test on HaCat and 0.229% with NIH3T3. The result in the test on KB-3-1 was inactive.

As for `Nc1ncnc2c1nc(N)n2[C@@H]1O[C@H](CO)[C@@H](O)[C@H]1O`, the Potency in the test with CRL-7250 is 2.59 µM (active); with HEK293 it was 1.64 µM (active); in the test with HaCat it was 0.58 µM (active); in the test on KB-3-1, 4.61 µM (active); with NIH3T3, 4.11 µM (active).
